# From the supplement of paper PMC10849652
# The full data set covers some 8,800 targets. This sample favours those with a hit. About 0.5% of all pairs of compound and target were hits. Unmarked numbers belong to inactive results.
# Experiments:
# Experiment in all cases: log2 fold change, soluble protein after heating vs DMSO (PISA); higher = thermal stabilisation; K562 lysate, 10 uM; active = over 0.2 and 3.5 SD of the protein, either way, in both replicates (recomputed)
# duvelisib = compound: C[C@H](Nc1ncnc2nc[nH]c12)c1cc2cccc(Cl)c2c(=O)n1-c1ccccc1 [duvelisib]
# Summary of the method: (§1)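 Following dounce homogenisation of K562 pellets in PBS pH 7.4 with 1 mM MgCl2, crude extract at 1 mg/mL protein was incubated for 30 min with 10 μM compound. Aliquots were then heated for 3 min over 48°C-58°C and pooled, NP-40 was added to 0.5% at 4°C, and soluble protein was recovered as the supernatant at 21,000xg for 90 min. Channel-sum-equalised TMTpro 16plex LC-MS/MS quantified this protein. Each value, from duplicates, is a log-two fold change in thermal stability relative to solvent controls.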
# tozasertib = compound: Cc1cc(Nc2cc(N3CCN(C)CC3)nc(Sc3ccc(NC(=O)C4CC4)cc3)n2)n[nH]1 [tozasertib]
# Summary of the method: as §1
# dasatinib = compound: Cc1nc(Nc2ncc(C(=O)Nc3c(C)cccc3Cl)s2)cc(N2CCN(CCO)CC2)n1 [dasatinib]
# Summary of the method: as §1
# [1] = compound: Cn1cc(-c2ccc3c(c2)CCN3C(=O)Cc2cccc(C(F)(F)F)c2)c2c(N)ncnc21
# Summary of the method: as §1
# [2] = compound: NC1(c2ccc(-c3nc4ccn5c(=O)[nH]nc5c4cc3-c3ccccc3)cc2)CCC1
# Summary of the method: as §1
# pictilisib = compound: CS(=O)(=O)N1CCN(Cc2cc3nc(-c4cccc5[nH]ncc45)nc(N4CCOCC4)c3s2)CC1 [pictilisib]
# Summary of the method: as §1
# bafetinib = compound: Cc1ccc(NC(=O)c2ccc(CN3CC[C@H](N(C)C)C3)c(C(F)(F)F)c2)cc1Nc1nccc(-c2cncnc2)n1 [bafetinib]
# Summary of the method: as §1
# nilotinib = compound: Cc1cn(-c2cc(NC(=O)c3ccc(C)c(Nc4nccc(-c5cccnc5)n4)c3)cc(C(F)(F)F)c2)cn1 [nilotinib]
# Summary of the method: as §1
# [3] = compound: Cc1nc(Nc2n[nH]c3c2CN(C(=O)N[C@H](CN(C)C)c2ccccc2)C3(C)C)c2sccc2n1
# Summary of the method: as §1
# [4] = compound: Cc1ncc(-c2ccnc(Nc3ccc(S(C)(=O)=O)cc3)n2)n1C(C)C
# Summary of the method: as §1
# tipifarnib = compound: Cn1cncc1[C@@](N)(c1ccc(Cl)cc1)c1ccc2c(c1)c(-c1cccc(Cl)c1)cc(=O)n2C [tipifarnib]
# Summary of the method: as §1
# lapatinib = compound: CS(=O)(=O)CCNCc1ccc(-c2ccc3ncnc(Nc4ccc(OCc5cccc(F)c5)c(Cl)c4)c3c2)o1 [lapatinib]
# Summary of the method: as §1
# crizotinib = compound: C[C@@H](Oc1cc(-c2cnn(C3CCNCC3)c2)cnc1N)c1c(Cl)ccc(F)c1Cl [crizotinib]
# Summary of the method: as §1
# doramapimod = compound: Cc1ccc(-n2nc(C(C)(C)C)cc2NC(=O)Nc2ccc(OCCN3CCOCC3)c3ccccc23)cc1 [doramapimod]
# Summary of the method: as §1
# quisinostat = compound: Cn1cc(CNCC2CCN(c3ncc(C(=O)NO)cn3)CC2)c2ccccc21 [quisinostat]
# Summary of the method: as §1
# [5] = compound: NC(=O)Nc1cc(-c2cccc(F)c2)sc1C(=O)N[C@H]1CCCNC1
# Summary of the method: as §1
# [6] = compound: NC(=O)c1cnc(N[C@@H]2CCCC[C@@H]2N)nc1Nc1cccc(-n2nccn2)c1
# Summary of the method: as §1
# [7] = compound: C[C@H](C1=CC=C(C=C1)C(=O)NC2=C3C=CNC3=NC=C2)N
# Summary of the method: as §1
# gandotinib = compound: Cc1cc(Nc2cc(CN3CCOCC3)c3nc(C)c(Cc4ccc(Cl)cc4F)n3n2)n[nH]1 [gandotinib]
# Summary of the method: as §1
# [8] = compound: Cc1cccc(CC(=O)N2CCc3c2ccc(-c2cn(C)c4ncnc(N)c24)c3F)n1
# Summary of the method: as §1
# UniProt Q15072, sequence (Q15072 whole entry, looked up): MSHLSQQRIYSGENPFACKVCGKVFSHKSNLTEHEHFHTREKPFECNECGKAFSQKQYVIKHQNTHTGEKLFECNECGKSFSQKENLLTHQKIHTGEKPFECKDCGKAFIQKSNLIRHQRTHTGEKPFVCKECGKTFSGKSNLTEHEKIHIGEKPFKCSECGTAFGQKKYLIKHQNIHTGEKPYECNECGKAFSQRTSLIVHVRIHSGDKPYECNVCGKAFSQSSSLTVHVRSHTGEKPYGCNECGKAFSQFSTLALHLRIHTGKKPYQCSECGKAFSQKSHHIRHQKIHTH
# UniProt O00488, sequence (O00488 whole entry, looked up): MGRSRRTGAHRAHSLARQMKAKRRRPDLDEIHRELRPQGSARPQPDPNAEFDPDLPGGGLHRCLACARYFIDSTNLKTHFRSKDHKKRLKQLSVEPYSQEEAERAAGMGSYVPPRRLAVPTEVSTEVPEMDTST
# UniProt Q6EMK4, sequence (Q6EMK4 whole entry, looked up): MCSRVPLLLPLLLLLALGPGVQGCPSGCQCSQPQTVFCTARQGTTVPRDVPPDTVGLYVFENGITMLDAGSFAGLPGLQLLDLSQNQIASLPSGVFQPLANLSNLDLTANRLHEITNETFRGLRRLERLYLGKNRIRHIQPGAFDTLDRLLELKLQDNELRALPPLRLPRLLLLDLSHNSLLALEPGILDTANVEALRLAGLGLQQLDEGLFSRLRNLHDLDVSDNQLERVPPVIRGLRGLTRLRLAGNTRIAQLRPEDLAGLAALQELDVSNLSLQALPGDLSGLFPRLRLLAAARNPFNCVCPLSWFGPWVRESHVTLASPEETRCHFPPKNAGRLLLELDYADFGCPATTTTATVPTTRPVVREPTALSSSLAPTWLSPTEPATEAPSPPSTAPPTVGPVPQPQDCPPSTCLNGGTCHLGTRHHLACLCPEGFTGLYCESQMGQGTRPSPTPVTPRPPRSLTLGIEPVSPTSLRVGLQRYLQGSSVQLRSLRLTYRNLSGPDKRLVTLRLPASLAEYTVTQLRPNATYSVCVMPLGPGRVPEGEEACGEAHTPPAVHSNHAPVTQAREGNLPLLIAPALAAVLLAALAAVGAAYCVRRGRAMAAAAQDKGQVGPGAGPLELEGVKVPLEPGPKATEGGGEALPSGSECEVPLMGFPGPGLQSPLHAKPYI
# UniProt Q15776, sequence (Q15776 whole entry, looked up): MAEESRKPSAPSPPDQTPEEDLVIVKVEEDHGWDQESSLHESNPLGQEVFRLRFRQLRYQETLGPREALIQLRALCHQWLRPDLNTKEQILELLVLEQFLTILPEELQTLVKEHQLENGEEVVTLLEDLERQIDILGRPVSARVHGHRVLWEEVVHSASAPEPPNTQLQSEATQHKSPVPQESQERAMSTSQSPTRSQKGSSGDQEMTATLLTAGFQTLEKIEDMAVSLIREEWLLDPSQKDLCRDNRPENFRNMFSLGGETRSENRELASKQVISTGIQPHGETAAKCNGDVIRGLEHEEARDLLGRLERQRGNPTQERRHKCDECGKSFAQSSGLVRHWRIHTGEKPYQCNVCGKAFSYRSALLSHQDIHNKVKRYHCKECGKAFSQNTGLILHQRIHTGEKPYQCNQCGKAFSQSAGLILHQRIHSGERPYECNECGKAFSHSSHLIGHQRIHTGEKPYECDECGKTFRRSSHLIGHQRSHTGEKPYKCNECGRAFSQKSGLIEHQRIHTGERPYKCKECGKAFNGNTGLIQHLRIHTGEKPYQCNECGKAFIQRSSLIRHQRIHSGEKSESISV
# UniProt Q8TCY9, sequence (Q8TCY9 whole entry, looked up): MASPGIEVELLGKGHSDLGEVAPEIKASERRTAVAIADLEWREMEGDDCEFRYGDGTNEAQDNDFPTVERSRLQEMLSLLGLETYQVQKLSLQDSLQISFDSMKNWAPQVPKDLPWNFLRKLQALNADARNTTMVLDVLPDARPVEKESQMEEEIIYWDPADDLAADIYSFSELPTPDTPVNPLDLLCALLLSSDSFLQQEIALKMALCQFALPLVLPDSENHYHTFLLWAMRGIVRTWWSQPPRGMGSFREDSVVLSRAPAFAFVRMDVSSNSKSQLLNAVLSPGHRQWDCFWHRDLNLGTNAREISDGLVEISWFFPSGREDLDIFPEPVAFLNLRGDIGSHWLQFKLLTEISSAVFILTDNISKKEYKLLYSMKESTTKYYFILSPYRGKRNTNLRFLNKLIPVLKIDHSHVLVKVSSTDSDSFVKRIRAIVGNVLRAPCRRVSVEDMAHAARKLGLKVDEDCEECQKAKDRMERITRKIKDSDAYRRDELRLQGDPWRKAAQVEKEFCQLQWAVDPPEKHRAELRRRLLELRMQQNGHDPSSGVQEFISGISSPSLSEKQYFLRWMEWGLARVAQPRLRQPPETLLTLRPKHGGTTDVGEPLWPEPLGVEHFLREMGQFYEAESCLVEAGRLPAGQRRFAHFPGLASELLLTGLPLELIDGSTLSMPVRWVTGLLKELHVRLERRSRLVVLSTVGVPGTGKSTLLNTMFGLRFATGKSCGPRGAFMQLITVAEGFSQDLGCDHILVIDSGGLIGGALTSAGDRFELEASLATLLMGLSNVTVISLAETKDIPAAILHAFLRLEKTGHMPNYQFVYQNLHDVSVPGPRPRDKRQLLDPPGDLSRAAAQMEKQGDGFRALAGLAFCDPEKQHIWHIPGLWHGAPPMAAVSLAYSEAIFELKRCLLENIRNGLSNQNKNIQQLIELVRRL
# UniProt P30291, sequence (P30291 whole entry, looked up): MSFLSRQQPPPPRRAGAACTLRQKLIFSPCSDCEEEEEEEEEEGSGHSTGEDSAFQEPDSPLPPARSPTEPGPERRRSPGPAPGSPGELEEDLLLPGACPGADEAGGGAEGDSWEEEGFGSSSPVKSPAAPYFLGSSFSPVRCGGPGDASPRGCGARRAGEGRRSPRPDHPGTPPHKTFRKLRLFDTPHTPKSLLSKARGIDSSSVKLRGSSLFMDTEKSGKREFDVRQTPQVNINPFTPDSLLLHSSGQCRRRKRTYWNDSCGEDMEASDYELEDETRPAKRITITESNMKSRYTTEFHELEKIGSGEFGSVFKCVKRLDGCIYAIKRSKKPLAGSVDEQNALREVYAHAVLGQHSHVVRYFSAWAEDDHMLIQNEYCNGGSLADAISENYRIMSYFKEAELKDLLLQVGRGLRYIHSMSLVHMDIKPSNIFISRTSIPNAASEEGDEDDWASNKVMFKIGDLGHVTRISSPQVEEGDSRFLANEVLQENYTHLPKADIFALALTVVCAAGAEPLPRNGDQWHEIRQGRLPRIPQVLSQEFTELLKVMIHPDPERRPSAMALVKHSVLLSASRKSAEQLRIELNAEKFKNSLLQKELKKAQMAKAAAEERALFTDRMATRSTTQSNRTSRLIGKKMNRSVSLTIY
Target,log2 fold change (duvelisib),log2 fold change (tozasertib),log2 fold change (dasatinib),log2 fold change [1],log2 fold change [2],log2 fold change (pictilisib),log2 fold change (bafetinib),log2 fold change (nilotinib),log2 fold change [3],log2 fold change [4],log2 fold change (tipifarnib),log2 fold change (lapatinib),log2 fold change (crizotinib),log2 fold change (doramapimod),log2 fold change (quisinostat),log2 fold change [5],log2 fold change [6],log2 fold change [7],log2 fold change (gandotinib),log2 fold change [8]
VASN (UniProt Q6EMK4),-0.119,0.08,0.081,0.027,-0.059,,,,,,,,,,,,,,,
URGCP (UniProt Q8TCY9),0.158,,-0.204,-0.145,,-0.025,-0.137,0.028,0.079,-0.04,-0.008,,,,,,,,,
WEE1 (UniProt P30291),0.033,0.011,0.397 (active),-0.002,-0.044,-0.047,0.068,-0.002,0.001,-0.033,-0.007,-0.034,-0.141,0.183,-0.069,0.223,-0.106,,,
ZNF593 (UniProt O00488),0.089,0.047,0.125,-0.042,0.03,0.078,0.059,,,,,-0.114,0.113,0.033,0.02,0.063,0.295,-0.087,0.016,0.045
ZKSCAN8 (UniProt Q15776),0.068,-0.014,-0.096,0.026,-0.064,,,0.05,0.015,-0.03,0.101,0.08,-0.151,0.082,-0.134,0.005,-0.029,,,
ZNF146 (UniProt Q15072),-0.018,,-0.028,0.188,,,,,,,,,,,,,,,,
